TDP1 cell noCPT: qHTS for Inhibitors of human tyrosyl-DNA phosphodiesterase 1 (TDP1): qHTS in cells in absence of CPT; DT40 Tdp1-/- hTDP1 cells, no CPT, ATP luminescence, 48 h; Potency, µM (series often up to 46.2 µM), hits mostly inhibitors; hit rate 15% among 420,000; AID 686978, 2013; note: nearly all actives have a fitted effect of over 55% in size
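Stably hTDP1-transfected Tdp1-null chicken DT40 cells were treated with library compounds minus camptothecin and grown for at least 48 hr at 37 °C, after which cellular ATP was quantified by luminescence.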
ClpP mod: qHTS Assay for Activators of ClpP; ATP-dependent Clp protease proteolytic subunit (Bacillus subtilis (strain 168)), P80244; purified B. subtilis ClpP, FRET peptide cleavage, 20 min; Potency, µM (doses to about 57.5 µM); hit rate 1.9% among 340,000; AID 651965, 2013; active = well fitted falling curve with a large enough effect; inconclusive = small, poorly fitted or top-dose-only effect; inactive = no such curve, though single readings can be large or run the other way; note: the source files actives as falling curves though it sought activators and does not explain the sign; nearly all actives have a fitted effect of over 65% in size
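FRET quenching reversal measured ClpP activation: 10 microg/mL B. subtilis ClpP at pH 8 with the FRET-FV decapeptide, read at 430 nm after 320 nm excitation. The 20-min minus 0-min signal was scaled between DMSO/no-enzyme wells and ADEP (5.8 microM final).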
IL-1B inflam inh: qHTS for Inhibitors of Inflammasome Signaling: IL-1-beta AlphaLISA Primary Screen; THP-1 LPS/ATP IL-1B secretion, AlphaLISA, 16 h; active compounds read low; activity change, % at 57.5 µM; hit rate 4.7% among 360,000; AID 743279, 2014; in the data active = activity change below about -50%; inconclusive = mostly about -30% to -49%
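THP-1 cells pretreated 1 hr with compounds (up to 57.5 uM final), then stimulated with LPS (250 ng/mL final) plus ATP (1.25 mM final); secreted IL-1B measured by AlphaLISA after 16 hr, decreased signal indicating inhibition.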
DRD3 antagonist: qHTS of D3 Dopamine Receptor Antagonist: qHTS; D3R cells, DiscoveRx beta-arrestin luminescence, antagonist mode; active compounds read low; max response, negative = inhibition, %; hit rate 2.5% among 360,000; in the data active = max response below about -50%; inconclusive = no clear call, values can overlap the other calls
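Cells plated overnight at 1500 cells/well, then exposed to library compounds with dopamine controls for 90 minutes at 37 degrees C. DiscoveRx reagent added for 30–60 minutes at room temperature; luminescence read, quantitative HTS format.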
DT40 TDP1 CPT: qHTS for Inhibitors of human tyrosyl-DNA phosphodiesterase 1 (TDP1): qHTS in cells in presence of CPT; chicken DT40 Tdp1-/-;hTDP1 cells + 20 nM CPT, ATP luminescence, 48 h; Potency, µM (highest dose often 46.2 µM), usual class: inhibitors; hit rate 12% among 420,000; AID 686979, 2013; note: nearly all actives have a fitted effect of over 55% in size
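Cell growth measured by CellTiter-Glo luminescence after a minimum 48 h, 37 C compound exposure with 20 nM CPT in Tdp1-knockout DT40 cells stably expressing hTDP1, seeded 400/well; qHTS titration format.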
D3 ag: qHTS of D3 Dopamine Receptor Agonist: qHTS; max activation, %; D3R DiscoveRx beta-arrestin cells, luminescence, 90 min; D(3) dopamine receptor (Homo sapiens), P35462; hit rate 0.58% among 410,000; in the data active = max activation above about 30%
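Cells at 1500/well, incubated overnight, then treated with pinned compounds (dopamine as control) for 90 min at 37 degrees C. DiscoveRx reagent added for 30 - 60 minutes at room temperature; luminescence read.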
Hits are given with their value; 0 = inactive; ? = inconclusive; - = not tested or not shown; [ ] = dose if it differs, or a comment. This is a sample that favours compounds with a hit; in the whole collection about 21% have one here. Unless noted, calls come from the whole dose curve; as a rule, active = well fitted inhibition curve with a large enough effect; inconclusive = small, poorly fitted or top-dose-only effect; inactive = flat fitted curve, though single readings scatter.

SMILES	TDP1 cell noCPT	ClpP mod	IL-1B inflam inh	DRD3 antagonist	DT40 TDP1 CPT	D3 ag
CCOc1cccc(CNCCCSc2nnnn2C)c1	0	0	-	-	0	0
O=C(C[C@H]1C/C=C\C[C@H](Cc2ccc(F)cc2)C(=O)O[C@@H](c2ccccc2)CNC1=O)N[C@@H](CO)Cc1ccccc1	12µM	0	0	0	21µM	0
COCc1ccc(C(=O)NC2CCCN(Cc3ccccc3F)C2)o1 (configuration not stated)	0	0	0	0	0	0
CCc1ccc2[nH]c(=O)c(CN(Cc3ccco3)C(=S)NCC3CCCO3)cc2c1 (configuration not stated)	?	-	-115	0	?	0
O=C(/C=C/c1ccco1)NC(=S)Nc1ccc(O)c(-c2nc3ccccc3s2)c1	21µM	0	0	0	18µM	0
O=c1cc(CN2CCCC2)c2c(ccc3ccccc32)o1	0	0	0	0	0	0
c1cc2c3c(cccc3c1)-c1cnccc1-2	0	-	-65.8	0	0	0
NC(=O)c1cccc(-c2ccnc3c2CC(C(=O)Nc2ccccc2)O3)c1 (configuration not stated)	0	0	0	0	0	0
Cc1ccccc1N1C(=O)C(Cc2ccc(F)cc2)S/C1=C(\C#N)C(N)=O (configuration not stated)	0	-	-	0	0	0
CC(C)c1ccc(CNc2ccc3c(c2)ncn3C)cc1	?	0	0	0	23µM	0
CCOC(=O)C1CCCN(C(=O)Cn2ncc3c4ccccc4n(Cc4ccccc4)c3c2=O)C1 (configuration not stated)	18µM	0	-	-	?	0
CCNC(=S)NNc1nc(N2CCCCC2)nc(N2CCOCC2)n1	0	-	0	0	0	0
Cc1ccsc1-c1nc(C(N)=O)c2[nH]c(=O)n(-c3ccc(Cl)cc3)c2n1	4.1µM	?	0	0	5.8µM	0
Cc1cccc(N2CCN(C(c3ccncc3)c3nnnn3C(C)(C)C)CC2)c1C (configuration not stated)	18µM	-	?	0	0	0
COc1ccc2cc(CNc3ccc(C)cc3)c(=O)n(CC(=O)Nc3cccc(C(F)(F)F)c3)c2c1	-	0	-	-	-	0
Cc1cccc(NC(=O)Nc2ccccn2)c1C	0	0	0	0	0	0
C=CCOC(=O)C1=C[C@@H](c2coc3ccccc3c2=O)C[C@@H](OCCCCO)O1	0	0	0	0	0	0
CC(=O)c1ccc(N2CCN(c3ncnc4onc(C)c34)CC2)cc1	5.8µM	0	-	-	4.1µM	0
Cc1ccc(NC(=O)N2CCC(CN3CCCCC3)CC2)c(Cl)c1	0	0	-	-	0	0
CCCCn1nc2cc(C(=O)NCC34CC5CC(CC(C5)C3)C4)ccc2c1OC	?	0	0	0	18.4µM	0
COc1ccccc1NC(=O)C1CCCN(S(=O)(=O)c2ccc3c(c2)CC(C)N3C(C)=O)C1 (configuration not stated)	7.3µM	0	0	0	?	0
CC(OC(=O)CCc1ccccc1)C(=O)Nc1ccc(Cl)cn1 (configuration not stated)	0	0	0	?	0	0
CCNC(=O)c1ccccc1NC(=O)c1cccc(S(=O)(=O)N2CCC(C)CC2)c1	14.6µM	0	0	0	?	0
COc1ccccc1N1CCN(CCCCN2C(=O)c3ccccc3C2=O)CC1	0	0	0	-107	0	0
C[C@H](CO)N1C[C@H](C)[C@H](CN(C)C(=O)Nc2ccccc2)OCc2cnnn2CCCC1=O	0	0	0	0	0	0
SMILES	TDP1 cell noCPT	ClpP mod	IL-1B inflam inh	DRD3 antagonist	DT40 TDP1 CPT	D3 ag
Nc1ccc(-c2cnc(N)c(C(=O)c3cccnc3)n2)cn1	3.7µM	0	-91	0	1.8µM	0
CCc1cccc(NC(=O)C2CCN(S(=O)(=O)c3ccc4c(c3)CC(C)N4C(C)=O)CC2)c1 (configuration not stated)	21µM	0	0	0	16µM	0
Cc1ccc(CNC(=O)c2nc(S(=O)(=O)Cc3ccc(C)cc3)ncc2Cl)cc1	3.26µM	0	-	-	5.8µM	0
Cc1c(Cl)cccc1Nc1nc2ccc(C(=O)c3ccccc3)cc2n2cnnc12	23µM	0	-	-	?	0
CC1(C)CC(=O)C([C@H]2C3=C(CC(C)(C)CC3=O)Oc3ccccc32)C(=O)C1	0	-	-	-	0	-
COc1ccccc1CCNC(=O)C1CCN(c2nnc(-n3cccc3CNc3ccc(C)cc3)s2)CC1	23µM	0	-	-	18µM	0
Cc1ccc(NC(=O)CSc2nnc(-c3cc4occc4n3C)n2-c2ccccc2C)c(C)c1	18µM	0	-	-	?	0
COc1cccc(NC(=O)CSc2nc(=O)[nH]c3c2CCCC3)c1	?	0	-	-	?	0
CC(C)COc1ccc(C(=O)N2CCCCC2CCN2CCOCC2)cc1 (configuration not stated)	?	0	-	-	?	0
CC(=O)N1CCN(C(=O)COc2ccc3oc4c(c3c2)CCCC4)CC1	0	0	0	0	0	0
Cc1cc(C)cc(-n2ccn(CC(=O)c3ccc(F)cc3)c(=O)c2=O)c1	0	0	-	-	0	0
Cc1ccc(C(=O)NCC(=O)Nc2ccc(S(=O)(=O)Nc3cc(C)nc(C)n3)cc2)cc1	0	0	0	0	0	0
NC(N)=Nc1nc(CCN2C(=O)c3ccccc3C2=O)cs1	0	0	0	0	?	48
CCOc1ccc(NC(=O)COC(=O)COc2cccc3c2OC(C)(C)C3)cc1	0	0	0	0	0	0
Cc1ccc(C(=O)NCCNS(=O)(=O)c2ccccc2)cn1	0	-	0	0	0	0
CCOC(=O)c1c(NC(=O)Cc2coc3cc(C)cc(C)c23)sc2c1CCC2	0	0	-	-	0	0
NC(=O)c1c(NC(=O)c2ccncc2)sc2c1CCCC2	16µM	0	0	0	?	0
CC(C)Oc1cccc(C(=O)C2CCCN(Cc3cnn(C(C)C)c3)C2)c1 (configuration not stated)	?	-	0	0	?	0
CCOC(=O)N1CCC(NC(=O)c2ccc3c(c2)N(C)CCS3)CC1	?	28.2µM	0	0	?	0
CC(C)Cn1cc(C(=O)NCc2cccs2)c2c3ccccc3n(C)c2c1=O	0	10µM	0	0	0	0
COc1ccc(C)cc1-n1nnnc1SCc1cc(=O)n2cc(C)ccc2n1	7.31µM	0	0	0	8.2µM	0
COc1ccc(-c2cc(C(F)(F)F)nc(SCCC(=O)Nc3cccc(OC)c3)n2)cc1	-	0	-	-	-	0
O[C@@H]1CN(Cc2cccs2)[C@@H](c2ccc(Cl)cc2)C[C@H]1n1cc(-c2ccc(F)cc2)nn1	23.1µM	0	0	0	?	0
COc1cc(C2NC(=O)NC(C)=C2C(=O)OC2CCC(C)CC2)ccc1O (configuration not stated)	0	0	0	0	0	0

From PubChem BioAssay
